# High-throughput results as filed in PubChem BioAssay.
# CHT block – inhibits the human high affinity choline transporter; Q9GZV3; CHT-expressing cells, membrane potential dye, choline response; hits give low values; B-score at 10 µM; actives 0.86% (n = 310,000); AID 488975;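 active = B-score over 3 SD under the library average, and starting fluorescence ratio not unusually high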;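 also: choline stimulus applied at its EC90 after an EC20 pre-addition; B-score computed on integrated fluorescence ratio after choline addition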
# Target sequence (Q9GZV3 whole entry, looked up): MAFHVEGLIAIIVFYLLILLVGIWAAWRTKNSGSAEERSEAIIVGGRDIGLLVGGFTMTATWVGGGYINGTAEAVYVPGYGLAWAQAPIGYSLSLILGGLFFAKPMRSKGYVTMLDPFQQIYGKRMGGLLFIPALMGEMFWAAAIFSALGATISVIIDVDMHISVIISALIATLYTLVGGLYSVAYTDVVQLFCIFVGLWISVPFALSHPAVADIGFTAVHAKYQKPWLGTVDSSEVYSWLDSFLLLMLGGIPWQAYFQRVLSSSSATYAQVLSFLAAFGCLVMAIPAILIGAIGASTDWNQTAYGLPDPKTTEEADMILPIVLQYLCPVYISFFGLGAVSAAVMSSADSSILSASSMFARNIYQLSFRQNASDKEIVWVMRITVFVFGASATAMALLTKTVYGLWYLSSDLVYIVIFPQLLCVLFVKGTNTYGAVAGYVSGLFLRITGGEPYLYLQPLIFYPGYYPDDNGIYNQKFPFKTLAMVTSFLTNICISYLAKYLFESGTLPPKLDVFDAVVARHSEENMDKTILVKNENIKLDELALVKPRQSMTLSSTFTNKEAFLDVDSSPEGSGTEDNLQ
# ANO1 activ – activates or potentiates the mouse TMEM16A chloride channel; actives 0.3% (n = 340,000); B-score at 10 µM; Q8BHY3; HEK293 TMEM16A/YFP-H148Q/I152L, iodide quench fluorescence; hits give low values; AID 623877;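 active = fluorescence-ratio B-score plate-corrected deviation score at least 3 library SD below zero, with starting fluorescence score within 5 deviations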;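 also: channel opened by trigger with iodide after compound preincubation; score built on the fluorescence ratio of max minus min over baseline; more negative score means more quench and so TMEM16A activation or potentiation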
# IDE cell activ – boosts human insulin-degrading enzyme activity in HEK cells; P14735; FAbeta-B cleavage, fluorescence polarization; 0% vehicle, 100% cell-free pure enzyme wells; activation, % at 5.96 µM; actives 0.073% (n = 340,000);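 active = activation above the mean of all tested compounds plus 3 SD, set per screening campaign, cut at about 17% in these data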
# CHT allo act – human CHT allosteric activation; Q9GZV3; CHT-expressing cells, membrane potential dye, choline EC20; hits give high values; LV-AA mutant CHT in HEK293 cells; actives 0.49% (n = 310,000); B-score at 10 µM; AID 488977;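 active = initial fluorescence not abnormally high and integrated response B-score, plate-corrected, over 3 SD above library mean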
# IDE inh – inhibitors of human insulin-degrading enzyme in cells; P14735; HEK cells, FAbetaB cleavage, fluorescence polarization; inhibition, % at 5.59 µM; actives 0.41% (n = 320,000); AID 434962;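 active = percent inhibition above the average of all tested compounds plus 3 SD, set per screening campaign, cut at about 16% in these data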;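 also: IDE supplied by intact live HEK cells; FP after avidin binding of uncleaved biotin substrate so inhibition keeps polarization high; 0% = DMSO wells and 100% = 60 µM reference IDE inhibitor Ii1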
# TMEM16A inh – inhibitors of mouse TMEM16A calcium-activated chloride channel; Q8BHY3; HEK293 TMEM16A/YFP iodide influx fluorescence, ionomycin; normalized B-score (activity score, 25-100; higher = stronger inhibition) at 10 µM; actives 1.2% (n = 310,000);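 active = ratio plate-corrected score three or more library SD toward inhibition, starting fluorescence score within five deviations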;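 also: score derived from kinetic fluorescence span divided by baseline fluorescence per well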
# IDE inh confirm – cellular human IDE inhibition, confirmation; shares compounds with IDE inh; HEK cells, FAbetaB cleavage, fluorescence polarization; inhibition, % at 5.59 µM; actives 51% (n = 1,200); AID 435028;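 active = mean inhibition across triplicate wells above the cutoff set by the earlier primary insulin-degrading enzyme screen, cut at about 16% in these data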;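 also: 0% = DMSO wells and 100% = 60 µM reference IDE inhibitor Ii1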
# HEK cytotox – counter-screen for IDE inhibitors: cytotoxicity in HEK cells | HEK293 cytotoxicity, ATP luminescence | shares compounds with IDE inh | inhibition, % at 5.59 µM | actives 28% (n = 1,200); in the data active = inhibition above about 22%;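 also: 0% = vehicle wells and 100% = reference cytotoxic drug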
# CHT inh conf – confirmation of human choline transporter CHT inhibitors. shares compounds with CHT block. CHT-expressing cells, choline membrane potential dye; LV-to-AA substituted CHT, HEK293 cells. CHT activity remaining % of control (hits give low values), % at 10 µM. actives 70% (n = 2,400);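 active = choline transporter activity left, mean of duplicates at 10 µM, below buffer-only control mean minus 3 SD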;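 also: depolarization triggered by choline at its EC90 following an EC20 pre-addition; 0% = hemicholinium-3 full block and 100% = buffer-only control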
# HEK293 CHT ctr – CHT inhibitor counter-screen hit in parental HEK293 cells | shares compounds with CHT block | membrane potential dye, choline response; active = decrease or increase beyond buffer ±3SD | membrane potential ratio readout (active if shifted either direction beyond buffer ±3SD; no single direction) at 10 µM | actives 4% (n = 2,400) | AID 493222;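 also: parental cells lack the transporter so any hit is non-specific; ratio is peak minus trough fluorescence over baseline after EC90 choline challenge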
# TMEM16A reconf – TMEM16A (mouse) chloride channel inhibition, re-confirmation | shares compounds with TMEM16A inh | HEK293 TMEM16A/YFP-H148Q, iodide quench fluorescence; ionomycin added to raise cell calcium | inhibition, % at 10 µM | actives 39% (n = 2,300);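 active = mean duplicate percent inhibition, scaled so buffer wells are 0 and the reference blocker 100, over three buffer SD above buffer mean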
# TMEM16A Ca cntr – alters calcium mobilization in TMEM16A HEK293 cells, counter-screen. shares compounds with TMEM16A inh. actives 2% (n = 2,300). calcium response (% of ionomycin), % at 10 µM. TMEM16A/YFP HEK293, Fluo4 calcium mobilization;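 active = duplicate-averaged calcium signal over 20% of the ionomycin maximum, relative to buffer baseline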;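 also: each well's signal is peak minus trough fluorescence divided by its pre-addition baseline; 0% = buffer wells and 100% = ionomycin wells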
# Parental YFP cnt – acts in parental YFP-HEK293 cells lacking TMEM16A, counter-screen; shares compounds with TMEM16A inh; iodide YFP quench, ionomycin; YFP ratio F(max-min)/F0 at 10 µM; 2,300 tested, under 10 active; AID 652233;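 active = yellow fluorescent protein signal ratio exceeding the buffer control mean by over 5 SD of those controls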;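 also: ratio is mean of duplicate wells from kinetic YFP trace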
# ClC-1 inh – rat ClC-1 inhibition, TMEM16A specificity screen. shares compounds with TMEM16A inh. CHO ClC-1-YFP, iodide influx fluorescence quench; iodide control reads 0, buffer control 100. 2,300 tested, under 10 active. ratio percent, % at 10 µM;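 active = duplicate-mean ratio percent above the mean of iodide-only control wells, which defines zero, plus 5 of their SD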;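 also: higher percent means stronger block of ClC-1 iodide influx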
# * marks the source's active call; other numbers are inactive results; i = inactive; · = no result shown. Shown are actives, neighbours in structure and some others; about 2.7% of the full set was active somewhere.
SMILES,CHT block,ANO1 activ,IDE cell activ,CHT allo act,IDE inh,TMEM16A inh,CHT inh conf,HEK293 CHT ctr,others
CCOC(=O)[C@@H]1[C@H]2COc3ccc(Br)cc3[C@H]2N2C(=O)N(c3cccc(Cl)c3)C(=O)[C@]12C,i,i,6,i,2,i,·,·,
Cc1ccc(NC(=O)COC(=O)CCc2c(C)nc3ncnn3c2C)cc1C,·,i,0,·,2,·,·,·,
C[C@@]12C(=O)N(CCc3c[nH]c4ccccc34)CC(=O)N1[C@H]1c3ccccc3OC[C@@H]1[C@@H]2c1ccccc1,·,i,-5,·,1,·,·,·,
Cc1ccc(Cl)c2c1=NC(=O)C=2c1[nH]c(=S)[nH]c1O,-5.8*,i,2,i,1,i,i,i,
O=C(COC(=O)c1cc(=O)[nH]c(=O)[nH]1)Nc1ccccc1F,·,i,1,·,0,·,·,·,
NNC(=O)c1ccc(CN2CCCCC2)o1,-5.9*,i,-4,i,-10,i,i,i,
Cc1ccc2nc(-c3ccccc3)cc(C(=O)NCCCn3ccnc3)c2c1,-11*,i,7,i,2,i,30%*,i,
CCN(CC)CCCC(C)NC(=O)c1c(NC(=O)c2ccccc2)sc2c1CCCC2 (configuration not stated),-7.6*,i,-1,i,-2,i,39%*,i,
O=C(C1CCCCC1)N1CCN(c2ccnc3cc(Cl)ccc23)CC1,i,i,-44,i,24*,25*,·,·,IDE inh confirm=23*;HEK cytotox=42*;TMEM16A reconf=18%*;TMEM16A Ca cntr=i;Parental YFP cnt=-1;ClC-1 inh=-14
O=C(Nc1cccc(C(F)(F)F)c1)c1cccnc1NCCO,i,i,6,i,-1,i,·,·,
COc1ccccc1N1CCN(Cc2nc(-c3ccc(F)cc3)oc2C)CC1,i,i,5,i,5,i,·,·,
O=C(Nc1ccc(S(=O)(=O)Nc2ccccn2)cc1)c1ccc(Cl)cc1Cl,-12*,i,-4,i,3,i,-0.5%*,i,
Cn1ccnc1SCC(=O)Nc1ccc2nc(SCC(=O)NC3CC3)sc2c1,-16*,·,·,i,4,i,21%*,i,
COc1ccc2c(c1)c(CC(=O)Nc1ccc(C(C)=O)cc1)c(C)n2C(=O)c1ccc(Cl)cc1,i,i,-1,i,-3,i,·,·,
O=c1cc(CSc2nc3cc(Cl)ccc3o2)nc2sccn12,-5.4*,i,-12,i,-5,i,51%*,i,
CCOC(=O)c1ccccc1NC(=O)Cc1ccc(OC)c(S(=O)(=O)N2CCOCC2)c1,·,i,2,·,2,·,·,·,
COc1ccc(OCCSc2nnc(C)n2-c2ccccc2)cc1,-5*,i,0,i,0,100*,i,i,TMEM16A reconf=i;TMEM16A Ca cntr=i;Parental YFP cnt=-0.94;ClC-1 inh=-5
CCN(CC(=O)NCc1ccc(F)cc1)C(=O)c1ccc(Cl)cc1,i,i,4,i,-3,i,·,·,
O=S(=O)(c1ccccc1)c1nc(-c2ccccc2)oc1N1CCOCC1,i,i,11,i,3,i,·,·,
COc1cc(/C=C2\S/C(=N/S(=O)(=O)Cc3ccccc3)NC2=O)c([N+](=O)[O-])cc1OC,-5*,i,4,i,0,i,49%*,i,
O=C(Nc1ccc(OC(F)(F)F)cc1)N1CCN(c2ccnc3cc(Cl)ccc23)CC1,i,i,-32,i,36*,100*,·,·,IDE inh confirm=12;HEK cytotox=35*;TMEM16A reconf=i;TMEM16A Ca cntr=i;Parental YFP cnt=-1.1;ClC-1 inh=-22
COc1ccc(C(=O)N[C@H]2CCCCNC2=O)cc1OC1CCN(C(C)C)CC1,-9.2*,i,2,i,5,i,34%*,i,
COc1cc(/C=C2/CCC/C(=C\c3cc(O)c(OC)c(Cl)c3)C2=O)cc(Cl)c1O,i,i,-20,i,23*,i,·,·,IDE inh confirm=24*;HEK cytotox=87*;TMEM16A reconf=i;TMEM16A Ca cntr=i;Parental YFP cnt=-0.78;ClC-1 inh=-38
CC(C)(C)OC(=O)NNC(=O)c1cccs1,i,i,·,i,-4,i,·,·,
COc1ccc2cc(C(=O)C3CCCN(C(=O)c4cnccn4)C3)ccc2c1 (configuration not stated),i,i,0,i,4,i,·,·,
COc1ccc(C(=O)OCC(=O)c2ccc[nH]2)cc1,·,i,1,·,0,·,·,·,
O=C(CNS(=O)(=O)c1cccs1)NCCc1ccc(Cl)cc1,i,i,-1,i,-3,i,·,·,
CCCOc1ccc(C(=O)NNC(=S)NC(=O)c2ccco2)cc1,-7.9*,i,0,i,10,100*,54%*,i,TMEM16A reconf=43%*;TMEM16A Ca cntr=62%*;Parental YFP cnt=-1;ClC-1 inh=-10
CCOC(=O)c1c(CSc2ccc(C)cc2)n(C)c2cc(Br)c(O)c(CN(C)C)c12,i,i,-3,i,3,i,·,·,
